# ADAM17 inh: ADAM17 inhibition, QFRET primary screen; P78536; recombinant ADAM17, EDANS/DABCYL FRET peptide cleavage; inhibition, % at 6.95 µM; hit rate 0.83% among 370,000;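 active = inhibition above the mean of compounds lying between control limits plus 3 SD, set per campaign, cut at about 8.5% in these data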;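 note: 0% = DMSO-only wells as the low control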
# Target sequence (P78536 215-824 limits assumed): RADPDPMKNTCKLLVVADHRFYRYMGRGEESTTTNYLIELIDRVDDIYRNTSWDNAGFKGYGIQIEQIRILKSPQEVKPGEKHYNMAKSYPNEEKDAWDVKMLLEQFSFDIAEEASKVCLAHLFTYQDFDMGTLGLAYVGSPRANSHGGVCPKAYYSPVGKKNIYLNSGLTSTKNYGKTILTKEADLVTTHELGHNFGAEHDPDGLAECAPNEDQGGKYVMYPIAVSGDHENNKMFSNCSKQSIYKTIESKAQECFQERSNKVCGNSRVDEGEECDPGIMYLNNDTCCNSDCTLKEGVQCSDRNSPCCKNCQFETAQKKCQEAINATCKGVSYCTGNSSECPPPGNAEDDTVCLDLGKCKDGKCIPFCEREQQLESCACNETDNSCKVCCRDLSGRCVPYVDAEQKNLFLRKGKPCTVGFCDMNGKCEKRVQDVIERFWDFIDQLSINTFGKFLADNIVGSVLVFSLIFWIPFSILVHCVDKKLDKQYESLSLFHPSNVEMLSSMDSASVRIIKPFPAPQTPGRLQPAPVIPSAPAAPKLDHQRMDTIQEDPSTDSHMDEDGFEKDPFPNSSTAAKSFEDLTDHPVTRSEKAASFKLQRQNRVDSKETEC
# PLCg1 inh: PLC-gamma1 (human) inhibition, primary screen; P19174; purified PLC-gamma1, fluorogenic substrate, fluorescence; inhibition, % at 12.2 µM; hit rate 0.84% among 370,000; AID 720700
# PLCb3 inh: PLC-beta3 (human) inhibition, primary screen; hit rate 0.18% among 370,000; inhibition, % at 12.2 µM; Q01970; Purified PLC-beta3, fluorogenic substrate, fluorescence; in the data active = inhibition above about 11%;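 note: 0% = median of compound wells on plate and 100% = full blocker control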
# ADAM10 inh: ADAM10 inhibition, QFRET primary screen; O14672; inhibition, % at 7 µM; hit rate 0.62% among 370,000; recombinant ADAM10, EDANS/DABCYL FRET peptide cleavage, 3 h;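 active = inhibition above a per-campaign cutoff equal to the mean of compounds falling between control-based bounds plus 3 SD, cut at about 20% in these data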;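 note: 0% = DMSO wells while the 100% control is not disclosed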
# KLK7 zymogen act: proKLK7 (human) activation, primary screen | P49862 | purified proKLK7, EDANS-DABCYL substrate fluorescence; 100% is mature enzyme control, 0% vehicle | activation, % at 7 µM | hit rate 0.9% among 370,000 | AID 652039;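 active = activation above the mean of all tested compounds plus 3 SD, computed per campaign excluding outliers beyond control limits, cut at about 13% in these data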
# PLCg1 ctr: inhibits human PLC-gamma1 in PLC-beta3 counter-screen; shares compounds with PLCg1 inh; purified PLC-gamma1, fluorogenic substrate, fluorescence; inhibition, % at 12.3 µM; hit rate 3.1% among 3,300
# PLCb3 confirm: confirmation of human PLC-beta3 inhibitors. shares compounds with PLCg1 inh. hit rate 1% among 3,300. purified PLC-beta3, fluorogenic substrate fluorescence. inhibition, % at 12.3 µM; in the data active = inhibition above about 11%
# Active calls of the source: *; i = inactive; · = no result shown. Sampled rows, rich in hits. Any-hit rate of the full collection: about 2.9%. Cut-off read from the data, not from the text of the source, unless noted: active = inhibition above about 9.5%; inactive = the rest.
SMILES,ADAM17 inh,PLCg1 inh,PLCb3 inh,ADAM10 inh,KLK7 zymogen act,PLCg1 ctr,PLCb3 confirm
CCCN(CC1CC1)S(=O)(=O)c1ccc(S(N)(=O)=O)cc1,-3.8,11.9*,-3.5,-11.0,0.1,-4.3,-6.1
CC(Sc1nnc(C2CC2)n1N)C(=O)NC1CCCCC1C (stereo not drawn),-1.5,9.9*,2.6,6.9,0.2,-3.7,1.2
CCOc1cccc(C(=O)Nc2ccc(NC(=O)c3ccccc3)c(C)c2)c1,2.3,6.6,14.7*,13.2,0.5,-2.7,14.3*
Cc1cccn2c(=O)c3cc(C(=O)NC4CCCC4)c(=N)n(C4CCCC4)c3nc12,-473.4,-381.7,-484.9,i,-10.4,·,·
O=C(NCC(=O)N(c1cccnc1)C(C(=O)NC1CCCCC1)c1ccccc1F)c1ccco1 (stereo not drawn),1.7,10.9*,5.4,6.2,-1.2,2.3,1.3
CN1CC[C@]2(CCN3CCc4c(oc5ccccc45)[C@@H]3C2)N(C)C1=O,-20.1,-33.5,25.1*,-55.5,-6.0,-15.0,-14.4
CC1(C)CC(=O)C2=C(C1)N(CCN1CCOCC1)C1=C(C(=O)CC(C)(C)C1)C2c1ccc(Cl)cc1,-64.6,-82.0,-118.7,-232.1,-4.8,·,·
CC(=O)CC[C@H]1CC[C@]2(CCCN(C(=O)C(C)(C)C)C2)O1,-0.8,-1.6,-0.7,-2.3,-0.5,·,·
O=C1/C(=C\c2cccs2)SC(=S)N1C1CCS(=O)(=O)C1 (stereo not drawn),3.2,9.8*,0.2,9.3,0.5,-1.0,0.0
COc1ccc(-n2c(C)nn(C)c2=O)cc1,2.5,9.9*,7.7,7.7,0.3,-8.5,-1.7
CN(C)CCOC(=O)C12CC3(C)CC(C)(CC(C)(C3)C1)C2,-5.0,1.8,1.7,1.2,-0.1,·,·
CCOC(=O)N1CCN(C(=O)CN(c2cccc(C)c2)S(=O)(=O)c2ccc(C)cc2)CC1,0.8,19.6*,2.3,7.4,-0.1,-15.3,-1.3
C[C@H](CO)N1C[C@H](C)[C@@H](CN(C)S(=O)(=O)c2cn(C)cn2)OCc2cn(nn2)CCCC1=O,-3.1,-2.2,4.9,-8.1,-0.1,·,·
O=C(Nc1cc(C(F)(F)F)ccc1Cl)c1ccncc1,-4.6,-2.2,-7.3,-4.1,0.0,·,·
COc1ccccc1NC(=O)COc1ccc(/C=N/NC(=O)CSCc2cc(C)cc(C)c2)cc1,0.1,2.8,3.8,-0.9,-0.5,·,·
Cc1ccc(NC(=O)/C=C/c2cccc(C(F)(F)F)c2)cc1,3.9,-0.9,3.0,8.6,-0.7,·,·
O=C(CNC(=O)Cc1cccc2ccccc12)NCc1ccc(F)cc1,2.9,1.1,-2.4,-1.9,0.0,·,·
CCCc1c(-c2cccc(Cl)c2)ncn1Cc1cccc(-c2ccccc2)c1,0.8,4.2,0.3,0.2,-0.3,·,·
C=CC[C@@H](CC(=O)N(CCO)Cc1ccccc1)C(=O)N[C@@H](C)COC(=O)[C@@H](CC=C)Cc1ccc(F)cc1,1.9,2.5,2.3,12.8,0.2,·,·
Cc1ccc(C(NC(=O)N2CC(C)OC(C)C2)C(Cl)Cl)cc1F (stereo not drawn),7.0,7.0,13.4*,3.5,-0.5,-1.3,3.6
CN(c1ccccc1)S(=O)(=O)c1ccc(Cl)c(C(=O)Nc2ccncc2)c1,5.9,9.8*,1.6,2.3,-0.1,-5.6,-6.3
O=C(O/N=C1\CCCc2ccccc21)c1cccc(Cl)c1,-0.4,9.6*,11.1*,9.5,0.8,-4.4,-1.8
COc1ccc(/C=N/NC(=O)c2ccc3c(c2)OCCO3)cc1[N+](=O)[O-],0.6,10.6*,-2.7,1.0,-0.8,-10.1,-2.7
Cc1ccc(CN(C(=O)Cn2nnc3ccccc32)C(C(=O)NCc2ccco2)c2ccc(C)o2)cc1 (stereo not drawn),-4.8,1.2,1.4,-11.6,0.1,·,·
Cn1cc(CNCc2cnc3ccccn23)c(-c2ccc(Oc3ccccc3)cc2)n1,-2.8,14.8*,8.4,-11.4,0.5,2.1,4.8
SMILES,ADAM17 inh,PLCg1 inh,PLCb3 inh,ADAM10 inh,KLK7 zymogen act,PLCg1 ctr,PLCb3 confirm
CCCN(C#N)c1nc(NCC)nc(NC(C)C)n1,-0.1,-1.3,0.1,9.7,0.1,·,·
Cc1ccc(C(O)c2ncc(-c3cccc(C(F)(F)F)c3)[nH]2)cc1F (stereo not drawn),3.1,0.7,-3.0,7.7,0.0,·,·
CCCC(=O)NNC(=O)CCC(=O)Nc1ccccc1Cl,3.5,10.1*,-0.5,5.1,-0.3,-4.2,-1.6
COc1cc(C=C(C#N)c2ccc([N+](=O)[O-])cc2)ccc1O,3.1,-3.7,-2.6,11.2,0.1,·,·
COc1ccc(OCCn2cc(/C(N)=N/O)c3ccccc32)cc1,4.4,9.5,10.9*,5.7,-0.3,8.5,1.6
Cc1nn(-c2ccccc2)c(N2CCCC2)c1/C=N/NC(=O)C1CC1,-2.0,12.0*,-5.5,-2.2,-0.4,1.6,-2.2
COc1ccc(-n2nc(C(=O)Nc3ccc(OC)c(OC)c3)c3c4ccccc4n(C)c3c2=O)cc1,-3.3,-0.5,-0.6,1.0,0.3,·,·
O=C(Nc1ccccc1Cl)NC1(C(=O)NCc2cccnc2)CCCCC1,-1.6,0.9,-4.1,-4.1,0.2,·,·
CN(C)c1ccc(/C=N/NC(=O)c2nonc2N)cc1[N+](=O)[O-],0.8,9.8*,2.4,-0.7,-0.4,-3.2,4.9
CCc1ccc(OCC(=O)Nc2ccc3c(c2)OCCO3)cc1,-2.3,9.5*,-1.3,9.0,0.1,-5.5,-4.1
Cc1sc2ccccc2c1CNC[C@H]1O[C@@H](n2cnc(C(N)=O)n2)[C@H](O)[C@@H]1O,3.5,9.8*,2.7,3.9,-0.2,-4.1,-3.1
CCOc1ncccc1C(=O)NCCN1C(=O)S/C(=C/c2cccs2)C1=O,1.4,12.8*,9.1,5.6,-0.6,-2.1,1.6
CC1(C(=O)NC2CCCCCCC2)CCC(=O)N1Cc1cccnc1 (stereo not drawn),2.1,13.1*,4.1,-0.9,1.0,-0.3,-1.5
N=c1sccn1CC(=O)NC(=O)NC1CCCC1,-0.4,17.3*,3.7,-0.1,-0.3,3.4,4.2
COc1ccccc1NC(=O)C1=C(C)Nc2nc(-c3cccs3)nn2C1c1cccc(O)c1 (stereo not drawn),3.0,-6.4,-7.4,3.6,0.3,·,·
O=C(NNC(=O)c1cccc2ccccc12)c1ccc(F)cc1,6.3,4.4,16.9*,5.8,-0.1,4.8,2.7
N/C(=N\OC(=O)c1ccc2c(c1)OCO2)c1ccncc1,4.7,12.7*,-5.4,2.1,0.4,-3.6,-2.5
CC(C)c1nn2c(N)c(/C=C3\C=Nc4ccccc43)c(=O)nc2s1,-8.9,-8.7,-13.5,-8.1,0.6,·,·

# Assay outcomes (PubChem)
